Experimental data from PubChem BioAssay (NCI).
The panel holds about 79,000 compounds, 15% with a hit somewhere; the sample as a whole holds those more often. Values without a mark were called inactive. Calls of active or inactive are those of the source. Cut-off read from the data, not from the text of the source: active = growth inhibition above about 70%; inactive = the rest.

Assay: NCI Yeast Anticancer Drug Screen. Data for the rad50 strain (AID 155);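 note: 0% = growth of vehicle-only cultures of the same strain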
Settings: S. cerevisiae rad50 strain growth inhibition; at 50.0 µM; active compounds read high
Method in brief: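 Inhibition values express reduced yeast growth in compound-treated cultures relative to vehicle-treated controls.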

SMILES | growth inhibition
O=C(Nc1ccc2c(c1)OCO2)O/N=C\c1ccccn1 | 9.15%
COc1ccc(C(O)/C(=C/n2ccnc2)c2ccccc2)cc1OC (configuration not stated) | -23.8%
CC(C)N(CCn1c2c3ccccc3ccc2c2oc(=O)c3ccccc3c21)C(C)C | 13.8%
CCOC(=O)c1cnc2n(c1=O)[C@H]1CCCC[C@@H]1N2 | 59%
O=[N+]([O-])c1ccc(COP(=O)(OCc2ccc([N+](=O)[O-])cc2)OCc2ccc([N+](=O)[O-])cc2)cc1 | -8%
NNc1ncnc2c1ncn2Cc1ccccc1 | 1.65%
CC(=O)CC(C)(C)NNS(=O)(=O)c1ccc(C)cc1 | 7.8%
CCCCCCn1cnc2c(=S)nc[nH]c21 | 24.6%
C/C(CCc1ccccc1)=N/Nc1ccc([N+](=O)[O-])cc1[N+](=O)[O-] | 0.65%
O=C(C#Cc1ccccc1)[O][Sn]([c]1ccccc1)([c]1ccccc1)[c]1ccccc1 | 99% (active)
COc1ccc(CCCc2cc3c(cc2OC)OCO3)cc1 | 5.6%
O=C(O)c1ccc(Cl)c(C(=O)O)c1 | 13.8%
CCC1([N+](=O)[O-])CC2C=CC1C2 (configuration not stated) | 2.2%
O=C1CSC(/C(=C\c2ccc(Cl)cc2)c2nc3ccccc3[nH]2)=N1 | 11.3%
CC1CCOC(c2ccccc2Cl)O1 (configuration not stated) | -25%
CN1C(=O)C(=O)OC1=C(c1ccccc1)c1ccccc1 | 2.9%
c1cc2c3c(cccc3c1)N=S=N2 | 25.4%
